Screening results: PubChem, NMMLSC
MEP2-GFP yeast = modulators of MEP2-GFP levels in yeast, primary screen, S. cerevisiae, multiplex flow cytometry, MLPCN library; actives 0.51% (n = 330,000); S. cerevisiae MEP2-GFP strain, 3 h; 100% = DMSO control level; AID 2016, 2009; GFP response vs DMSO, % at 10 µM;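 active means GFP response versus DMSO above a set limit, roughly screen mean plus 3 SD, cut at about 180% in these data; inconclusive means fewer than 70 cells counted for a yeast strain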;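 further: median GFP fluorescence of the barcode-gated MEP2-GFP cells per well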
CIT2 TOR yeast = modulators of CIT2-GFP expression in yeast, primary screen, S. cerevisiae, GFP fusion, multiplex flow cytometry, MLPCN library; S. cerevisiae CIT2-GFP strain, 3 h; 100 means same as DMSO wells; GFP response vs DMSO, % at 10 µM; actives 0.065% (n = 320,000);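 active means GFP response relative to DMSO above a set limit, near the screen mean plus 3 SD, cut at about 150% in these data; inconclusive means Fewer than 70 cells measured for a yeast strain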;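 further: ratio of well median GFP fluorescence to mean of DMSO wells on the plate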
RPL19A-GFP yeast = RPL19A-GFP expression modulators in yeast, primary screen, cell-based, S. cerevisiae, multiplex flow cytometry, MLPCN; S. cerevisiae RPL19A-GFP strain, 3 h; stronger effect = lower value; actives 0.3% (n = 330,000); percent response vs DMSO, % at 10 µM;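 active means percent response vs DMSO below 50%; inconclusive means fewer than 70 events counted for the yeast strain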;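 further: median channel GFP fluorescence of the barcoded RPL19A-GFP strain; ratio of sample median GFP to plate DMSO average so 100% = DMSO; lower means less RPL19A-GFP as with rapamycin TOR inhibition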
AGP1 TOR yeast = modulators of AGP1-GFP expression in yeast TOR pathway, primary screen, cell-based, multiplex flow cytometry, S. cerevisiae, MLPCN library | AID 2066, 2009 | actives 0.02% (n = 320,000) | 3 h; GFP as percent of DMSO wells | GFP response vs DMSO, % at 10 µM;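 active means GFP response relative to DMSO above a set limit, near screen average plus 3 SD, cut at about 150% in these data; inconclusive means fewer than 70 cells counted for the yeast strain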;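 further: median GFP channel fluorescence of the gated AGP1 strain per well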
LAP4 TOR yeast = modulators of LAP4-GFP expression in yeast, primary screen, S. cerevisiae, multiplex flow cytometry, MLPCN library | AID 2023, 2009 | actives 0.34% (n = 320,000) | 3 h; median GFP as percent of DMSO wells | GFP response vs DMSO, % at 10 µM;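 active means GFP response vs DMSO above a set limit, about the screen mean plus 3 SD, cut at about 150% in these data; inconclusive means under 70 cell events counted for the yeast strain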
* hit, by the source's call; ? = inconclusive; nt = no result given; + = active, no number; [ ] = remark or other dose. Shown are actives, neighbours in structure and some others; about 0.93% of the full set was active somewhere.

SMILES	MEP2-GFP yeast	CIT2 TOR yeast	RPL19A-GFP yeast	AGP1 TOR yeast	LAP4 TOR yeast
O=C(Nc1nnc(-c2cccs2)o1)c1cc(-c2ccccc2)nc2ccccc12	94	85	94	85	152*
CC(C)N(CCNC(=O)c1ccc(OCC2CCCO2)cc1)C(C)C (centres undefined)	242*[may fluoresce violet]	?	38*[may fluoresce violet]	?	62
O=C(N=Nc1c(O)[nH]c2ccccc12)c1ccco1	493*	108	68	152*	197*
N#Cc1c(N)nc(SCc2ccccc2)c(C#N)c1-c1ccco1	?	?	17*[may fluoresce violet]	?	?
CC(C)(C)S(=O)(=O)c1cnc2c(-c3ccc(F)cc3)cnn2c1N	92	93	87	91	84
C[C@H]1CN([C@@H](C)CO)C(=O)Cc2cc(NC(=O)CCC(F)(F)F)ccc2O[C@H]1CN(C)S(=O)(=O)c1ccc(Cl)cc1	103	101	101	103	102
O=C(CC1N=C2c3ccccc3N=C(SCc3ccc(F)cc3)N2C1=O)NCc1ccco1 (centres undefined)	232*[may fluoresce violet]	?	18*[may fluoresce violet]	?	88
O=c1cc(-c2ccc(C(F)(F)F)cc2)oc2ccccc12	181*[may fluoresce violet]	?	44*[may fluoresce violet]	?	107
O=C(CNC(=O)c1nn(Cc2ccccc2)c(=O)c2ccccc12)Nc1ccc(F)c(F)c1F	106	104	100	100	99
Cc1ccc(NC2CCCN(C(=O)c3ccc(C)c(N4CCNC4=O)c3)C2)cc1C (centres undefined)	100	109	105	101	93
O=c1n(Cc2ccc(F)cc2)nc2n1-c1ccccc1SC2	199*[may fluoresce violet]	?	42*[may fluoresce violet]	?	79
Clc1ccccc1N=C1NN=C(c2cccs2)CS1	96	90	92	93	155*
O=Cc1ccc(N2N=C(c3ccccc3)CC2c2ccccc2)cc1 (centres undefined)	208*[may fluoresce violet]	?	63	?	89
Cc1c(C(=O)OCC(=O)Nc2ccc(C(=O)N(C)C)cc2)oc2ccccc12	107	99	100	94	89
Cc1cc(NC(=O)C(C)Oc2ccc(Cl)cc2Cl)n(-c2ccccc2)n1 (centres undefined)	167	?	38*[may fluoresce violet]	?	85
Nc1ccc(O)c2ccccc12	183*[may fluoresce violet]	?	51	23	95
O=C(NC1CCCCCC1)c1ccc(OCC2CCCO2)cc1 (centres undefined)	102	101	98	88	106
O=C(Cn1[nH]c(=O)c2ccccc2c1=O)N1CC=C(c2ccccc2)CC1	441*[may fluoresce violet]	?	51	?	120
CC(C)NC(=O)CC1C(=O)N(Cc2ccccc2)C(C)c2nc3ccccc3n21 (centres undefined)	101	100	105	103	99
CC(=O)Oc1ccc(N2C(=O)C3C(C2=O)C2(C)C=CC3(C)O2)cc1 (centres undefined)	87	nt	84	82	262*
CNC(=O)CSc1nnc(-c2cccc(S(=O)(=O)N3CCOCC3)c2)n1-c1ccc(F)cc1	106	103	101	106	104
Clc1ccc(C2=NNC(=NCc3ccccc3)SC2)cc1	222*	97	94	33	85
CN(CC(=O)Nc1ncn[nH]1)S(=O)(=O)c1ccc(Br)cc1	98	106	95	107	115
Cc1cccc(C)c1NC(=O)CSc1nc(C)c(CC(=O)c2ccc(Br)cc2)c(C)c1C#N	228*[may fluoresce violet]	?	67	23	66
COc1cc(-c2nnc(SCC(=O)c3ccccc3)o2)cc(OC)c1OC	97	92	92	91	110
COc1cccc(/C=N/Nc2nc(Nc3ccc([N+](=O)[O-])cc3)nc(N3CCCC3)n2)c1O	108	102	102	106	105
